# From PMC7862700, “An all-to-all approach to the identification of sequence-specific readers for epigenetic DNA modifications on cytosine”
# Key:
# Assay in all cases: DAPPL (digital affinity profiling via proximity ligation, sequencing); 10 mM Tris-HCl pH 7.5, 50 mM NaCl, 1 mM DTT, 4% glycerol, room temperature, 30 min; GST-TFs on glutathione beads, 16-mer random dsDNA library, 0.1% formaldehyde crosslink after washing; high values mean tight binding
# [1] = biological target: T1, FLI1 (Homo sapiens, UniProt Q01543 1-452); settings: protein: recombinant; tags: N-terminal GST; dsDNA, one strand shown
# T1 sequence: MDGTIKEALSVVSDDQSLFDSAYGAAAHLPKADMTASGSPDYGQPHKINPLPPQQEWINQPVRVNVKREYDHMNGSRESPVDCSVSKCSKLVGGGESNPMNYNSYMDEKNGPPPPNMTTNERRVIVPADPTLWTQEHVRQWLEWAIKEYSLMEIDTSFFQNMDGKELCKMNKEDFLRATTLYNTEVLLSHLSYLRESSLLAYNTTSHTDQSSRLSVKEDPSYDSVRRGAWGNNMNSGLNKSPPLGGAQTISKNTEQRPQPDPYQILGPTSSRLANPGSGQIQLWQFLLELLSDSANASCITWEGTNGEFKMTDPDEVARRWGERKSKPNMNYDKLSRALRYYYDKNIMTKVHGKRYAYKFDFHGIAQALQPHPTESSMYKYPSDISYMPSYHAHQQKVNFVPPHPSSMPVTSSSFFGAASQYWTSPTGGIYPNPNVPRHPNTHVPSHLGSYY
# Method in brief: (§1)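 Human transcription factors fused to GST were expressed in yeast, captured on glutathione beads, given DNA barcodes and pooled with a GST-only negative control. Pools were incubated with 200 nmole of a 16-mer random double-stranded DNA library in Tris/NaCl/DTT/glycerol buffer at room temperature for 30 min. They were then washed, crosslinked with 0.1% formaldehyde, proximity-ligated (BsaI/T4 ligase, 1 h, 37 °C), PCR-amplified and sequenced on an Illumina NextSeq500. Binding signal is each 6-mer's read frequency for a factor divided by its frequency for the GST control.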
# [2] = biological target: T2, ELK1 (Homo sapiens, UniProt P19419 1-428); settings: protein: recombinant; tags: N-terminal GST; dsDNA, one strand shown
# T2 sequence: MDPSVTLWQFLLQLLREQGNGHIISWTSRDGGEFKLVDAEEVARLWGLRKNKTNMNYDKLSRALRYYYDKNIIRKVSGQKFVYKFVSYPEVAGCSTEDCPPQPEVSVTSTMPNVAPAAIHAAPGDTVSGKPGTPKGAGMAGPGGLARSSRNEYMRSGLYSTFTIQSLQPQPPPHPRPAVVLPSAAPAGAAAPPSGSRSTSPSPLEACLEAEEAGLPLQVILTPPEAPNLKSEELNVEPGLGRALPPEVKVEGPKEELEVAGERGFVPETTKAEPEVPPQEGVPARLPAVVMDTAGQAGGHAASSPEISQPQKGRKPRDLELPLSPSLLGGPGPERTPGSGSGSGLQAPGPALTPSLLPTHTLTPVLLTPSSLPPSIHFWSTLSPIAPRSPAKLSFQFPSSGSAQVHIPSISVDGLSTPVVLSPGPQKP
# Method in brief: as §1
# [3] = biological target: T3, GABPA (Homo sapiens, UniProt Q06546 1-454); settings: protein: recombinant; tags: N-terminal GST; dsDNA, one strand shown
# T3 sequence: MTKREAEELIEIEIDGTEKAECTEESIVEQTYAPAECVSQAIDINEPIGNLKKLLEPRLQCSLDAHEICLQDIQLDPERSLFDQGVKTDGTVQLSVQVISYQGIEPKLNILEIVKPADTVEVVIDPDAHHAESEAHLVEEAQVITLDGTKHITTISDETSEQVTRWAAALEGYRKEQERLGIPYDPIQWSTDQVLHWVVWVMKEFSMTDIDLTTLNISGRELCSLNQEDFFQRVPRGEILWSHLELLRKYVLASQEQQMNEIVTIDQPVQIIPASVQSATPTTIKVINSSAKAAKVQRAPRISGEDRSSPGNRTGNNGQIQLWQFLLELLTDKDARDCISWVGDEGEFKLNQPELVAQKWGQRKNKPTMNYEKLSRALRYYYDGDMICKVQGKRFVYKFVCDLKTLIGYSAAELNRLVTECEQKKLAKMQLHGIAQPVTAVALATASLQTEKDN
# Method in brief: as §1
# [4] = biological target: T4, ERG (Homo sapiens, UniProt P11308 1-479); settings: protein: recombinant; tags: N-terminal GST; dsDNA, one strand shown
# T4 sequence: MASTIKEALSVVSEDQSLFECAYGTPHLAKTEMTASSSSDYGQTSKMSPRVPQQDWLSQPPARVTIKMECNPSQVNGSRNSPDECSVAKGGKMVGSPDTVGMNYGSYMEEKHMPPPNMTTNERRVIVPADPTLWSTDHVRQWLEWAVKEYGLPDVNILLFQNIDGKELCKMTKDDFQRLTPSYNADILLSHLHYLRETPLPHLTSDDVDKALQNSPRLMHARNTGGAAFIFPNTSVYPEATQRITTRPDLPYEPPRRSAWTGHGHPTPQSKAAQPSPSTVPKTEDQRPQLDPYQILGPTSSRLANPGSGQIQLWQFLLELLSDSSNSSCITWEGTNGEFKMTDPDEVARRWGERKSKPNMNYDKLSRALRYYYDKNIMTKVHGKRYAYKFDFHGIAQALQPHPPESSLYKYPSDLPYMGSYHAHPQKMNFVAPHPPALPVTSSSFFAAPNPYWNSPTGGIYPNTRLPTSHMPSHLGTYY
# Method in brief: as §1
# [5] = biological target: ELF1 (Homo sapiens, UniProt P32519 1-619); settings: protein: recombinant; tags: N-terminal GST; dsDNA, one strand shown
# Sequence of ELF1 (P32519 whole entry): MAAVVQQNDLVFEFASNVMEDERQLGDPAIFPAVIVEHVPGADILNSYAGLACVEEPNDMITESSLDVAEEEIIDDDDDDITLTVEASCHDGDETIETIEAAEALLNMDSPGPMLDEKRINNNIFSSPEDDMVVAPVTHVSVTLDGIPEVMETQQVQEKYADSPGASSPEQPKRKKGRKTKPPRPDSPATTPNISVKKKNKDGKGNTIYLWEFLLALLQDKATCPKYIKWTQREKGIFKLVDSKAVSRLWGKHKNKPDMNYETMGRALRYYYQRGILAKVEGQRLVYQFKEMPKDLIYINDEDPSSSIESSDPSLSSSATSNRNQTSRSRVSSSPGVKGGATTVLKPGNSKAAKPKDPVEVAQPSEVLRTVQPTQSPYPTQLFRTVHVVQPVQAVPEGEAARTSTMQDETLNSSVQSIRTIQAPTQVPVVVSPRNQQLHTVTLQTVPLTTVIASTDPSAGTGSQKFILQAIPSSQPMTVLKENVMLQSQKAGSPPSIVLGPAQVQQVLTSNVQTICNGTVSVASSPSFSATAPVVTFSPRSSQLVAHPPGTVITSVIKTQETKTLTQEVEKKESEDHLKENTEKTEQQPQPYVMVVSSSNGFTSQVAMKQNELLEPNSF
# Method in brief: as §1
# [6] = biological target: T5, EHF (Homo sapiens, UniProt Q9NZC4 1-300); settings: protein: recombinant; tags: N-terminal GST; dsDNA, one strand shown
# T5 sequence: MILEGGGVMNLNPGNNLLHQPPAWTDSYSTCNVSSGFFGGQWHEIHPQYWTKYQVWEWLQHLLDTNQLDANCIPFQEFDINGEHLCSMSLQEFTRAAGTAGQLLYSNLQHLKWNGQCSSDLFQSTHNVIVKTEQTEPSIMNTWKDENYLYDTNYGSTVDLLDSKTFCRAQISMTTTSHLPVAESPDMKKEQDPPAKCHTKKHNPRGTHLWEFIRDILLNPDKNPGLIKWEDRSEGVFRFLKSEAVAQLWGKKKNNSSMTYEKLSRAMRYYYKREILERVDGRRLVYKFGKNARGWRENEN
# Method in brief: as §1
# [7] = biological target: SPI1 (Homo sapiens, UniProt P17947 1-270); settings: protein: recombinant; tags: N-terminal GST; dsDNA, one strand shown
# Method in brief: as §1
# [8] = biological target: SPIB (Homo sapiens, UniProt Q01892 1-262); settings: protein: recombinant; tags: N-terminal GST; dsDNA, one strand shown
# Sequence of SPIB (Q01892 whole entry): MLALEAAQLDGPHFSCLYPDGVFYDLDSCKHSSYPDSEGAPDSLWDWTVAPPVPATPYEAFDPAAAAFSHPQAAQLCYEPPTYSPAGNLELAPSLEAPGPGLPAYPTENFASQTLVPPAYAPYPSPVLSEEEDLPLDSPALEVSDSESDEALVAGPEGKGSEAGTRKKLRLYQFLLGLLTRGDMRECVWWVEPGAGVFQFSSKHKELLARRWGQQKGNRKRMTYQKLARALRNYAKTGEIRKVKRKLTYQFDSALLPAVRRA
# Method in brief: as §1
# [9] = biological target: T6, ELK3 (Homo sapiens, UniProt P41970 1-407); settings: protein: recombinant; tags: N-terminal GST; dsDNA, one strand shown
# T6 sequence: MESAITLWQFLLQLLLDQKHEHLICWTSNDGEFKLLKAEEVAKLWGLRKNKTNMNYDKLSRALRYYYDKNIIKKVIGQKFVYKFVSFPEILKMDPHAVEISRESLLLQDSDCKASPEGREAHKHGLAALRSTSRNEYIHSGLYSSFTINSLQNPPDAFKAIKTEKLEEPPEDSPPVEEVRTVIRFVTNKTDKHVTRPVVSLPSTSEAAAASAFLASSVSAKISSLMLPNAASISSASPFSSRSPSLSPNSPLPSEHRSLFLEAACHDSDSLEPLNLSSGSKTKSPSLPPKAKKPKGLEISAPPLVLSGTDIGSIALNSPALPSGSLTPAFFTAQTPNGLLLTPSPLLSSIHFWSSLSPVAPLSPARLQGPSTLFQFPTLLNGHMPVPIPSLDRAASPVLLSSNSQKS
# Method in brief: as §1
# [10] = biological target: T7, FEV (Homo sapiens, UniProt Q99581 1-238); settings: protein: recombinant; tags: N-terminal GST; dsDNA, one strand shown
# T7 sequence: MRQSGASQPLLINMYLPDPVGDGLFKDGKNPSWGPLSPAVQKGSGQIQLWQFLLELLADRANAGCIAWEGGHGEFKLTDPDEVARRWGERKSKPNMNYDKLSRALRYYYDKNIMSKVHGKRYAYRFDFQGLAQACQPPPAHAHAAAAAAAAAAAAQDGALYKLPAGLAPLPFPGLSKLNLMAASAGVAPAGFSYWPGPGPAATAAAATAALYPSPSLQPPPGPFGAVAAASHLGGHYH
# Method in brief: as §1
# [11] = biological target: ETV5 (Homo sapiens, UniProt P41161 1-510); settings: protein: recombinant; tags: N-terminal GST; dsDNA, one strand shown
# Sequence of ETV5 (P41161 whole entry): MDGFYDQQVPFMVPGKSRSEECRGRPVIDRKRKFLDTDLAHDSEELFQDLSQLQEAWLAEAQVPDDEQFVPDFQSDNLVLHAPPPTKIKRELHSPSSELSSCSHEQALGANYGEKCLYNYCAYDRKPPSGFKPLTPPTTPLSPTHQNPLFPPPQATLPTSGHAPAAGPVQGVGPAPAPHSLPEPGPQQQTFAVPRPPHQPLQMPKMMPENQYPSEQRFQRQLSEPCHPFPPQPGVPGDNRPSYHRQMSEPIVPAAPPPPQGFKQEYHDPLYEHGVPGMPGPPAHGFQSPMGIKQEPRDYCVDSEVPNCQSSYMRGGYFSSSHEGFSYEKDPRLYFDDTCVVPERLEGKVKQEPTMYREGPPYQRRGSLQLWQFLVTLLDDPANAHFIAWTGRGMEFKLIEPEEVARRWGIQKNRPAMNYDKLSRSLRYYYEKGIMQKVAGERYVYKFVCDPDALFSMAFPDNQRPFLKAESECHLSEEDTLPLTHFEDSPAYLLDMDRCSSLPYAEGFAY
# Method in brief: as §1
# [12] = biological target: HSF1 (Homo sapiens, UniProt Q00613 1-529); settings: protein: recombinant; tags: N-terminal GST; chain copies: 3; dsDNA, one strand shown
# Sequence of HSF1 (Q00613 whole entry): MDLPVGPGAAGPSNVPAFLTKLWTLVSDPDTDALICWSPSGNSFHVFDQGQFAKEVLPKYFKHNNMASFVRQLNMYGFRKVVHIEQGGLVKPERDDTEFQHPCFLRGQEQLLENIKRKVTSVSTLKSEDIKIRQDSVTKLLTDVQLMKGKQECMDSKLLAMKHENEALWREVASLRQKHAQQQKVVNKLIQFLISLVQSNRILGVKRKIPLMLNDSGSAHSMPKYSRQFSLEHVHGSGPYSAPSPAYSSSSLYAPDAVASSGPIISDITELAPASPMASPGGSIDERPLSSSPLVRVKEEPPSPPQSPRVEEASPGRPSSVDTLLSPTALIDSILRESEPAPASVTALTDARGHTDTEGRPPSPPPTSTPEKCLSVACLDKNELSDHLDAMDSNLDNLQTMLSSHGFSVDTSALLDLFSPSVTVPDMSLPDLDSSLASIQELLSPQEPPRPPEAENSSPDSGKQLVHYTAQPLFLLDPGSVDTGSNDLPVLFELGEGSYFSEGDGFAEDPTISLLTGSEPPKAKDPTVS
# Method in brief: as §1
# [13] = biological target: T8, SPIC (Homo sapiens, UniProt Q8N5J4 1-248); settings: protein: recombinant; tags: N-terminal GST; dsDNA, one strand shown
# T8 sequence: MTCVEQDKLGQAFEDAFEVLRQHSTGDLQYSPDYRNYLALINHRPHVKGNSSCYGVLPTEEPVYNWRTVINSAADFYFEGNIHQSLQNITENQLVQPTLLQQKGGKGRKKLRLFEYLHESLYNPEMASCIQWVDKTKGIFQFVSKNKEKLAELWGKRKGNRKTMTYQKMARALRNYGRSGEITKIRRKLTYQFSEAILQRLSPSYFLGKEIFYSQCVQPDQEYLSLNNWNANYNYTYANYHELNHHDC
# Method in brief: as §1
# [14] = biological target: ELF4 (Homo sapiens, UniProt Q99607 1-663); settings: protein: recombinant; tags: N-terminal GST; dsDNA, one strand shown
# Sequence of ELF4 (Q99607 whole entry): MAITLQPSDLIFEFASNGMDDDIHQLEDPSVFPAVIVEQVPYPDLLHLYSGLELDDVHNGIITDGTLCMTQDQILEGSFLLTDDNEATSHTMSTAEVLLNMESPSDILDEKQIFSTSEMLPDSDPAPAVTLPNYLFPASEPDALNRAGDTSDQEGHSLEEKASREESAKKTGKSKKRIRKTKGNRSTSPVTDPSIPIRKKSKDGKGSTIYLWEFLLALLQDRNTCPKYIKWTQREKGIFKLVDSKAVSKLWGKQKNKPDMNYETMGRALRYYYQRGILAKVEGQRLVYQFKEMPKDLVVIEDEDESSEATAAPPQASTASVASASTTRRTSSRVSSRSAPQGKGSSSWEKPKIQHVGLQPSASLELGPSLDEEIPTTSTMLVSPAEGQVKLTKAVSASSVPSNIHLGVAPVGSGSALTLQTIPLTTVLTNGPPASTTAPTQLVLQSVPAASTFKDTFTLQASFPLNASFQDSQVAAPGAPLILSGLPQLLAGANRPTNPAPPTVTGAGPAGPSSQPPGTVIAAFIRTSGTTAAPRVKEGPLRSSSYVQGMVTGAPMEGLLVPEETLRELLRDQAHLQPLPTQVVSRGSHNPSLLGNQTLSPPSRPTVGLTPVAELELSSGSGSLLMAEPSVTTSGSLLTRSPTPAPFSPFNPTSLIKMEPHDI
# Method in brief: as §1
# [15] = biological target: T9, ELK4 (Homo sapiens, UniProt P28324-2 1-405); settings: protein: recombinant; tags: N-terminal GST; dsDNA, one strand shown
# T9 sequence: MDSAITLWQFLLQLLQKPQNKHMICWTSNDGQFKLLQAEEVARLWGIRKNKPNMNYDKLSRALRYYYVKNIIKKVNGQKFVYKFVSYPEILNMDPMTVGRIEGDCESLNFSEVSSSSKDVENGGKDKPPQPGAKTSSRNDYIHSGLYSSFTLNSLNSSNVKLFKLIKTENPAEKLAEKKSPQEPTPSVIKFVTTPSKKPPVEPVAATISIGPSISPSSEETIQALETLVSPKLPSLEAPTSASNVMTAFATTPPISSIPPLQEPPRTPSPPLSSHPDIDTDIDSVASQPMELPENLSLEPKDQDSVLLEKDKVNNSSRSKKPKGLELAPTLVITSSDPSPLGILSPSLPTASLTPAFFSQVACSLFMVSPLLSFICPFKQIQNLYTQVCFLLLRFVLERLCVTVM
# Method in brief: as §1
# [16] = biological target: T10, ETV2 (Homo sapiens, UniProt O00321 1-342); settings: protein: recombinant; tags: N-terminal GST; dsDNA, one strand shown
# T10 sequence: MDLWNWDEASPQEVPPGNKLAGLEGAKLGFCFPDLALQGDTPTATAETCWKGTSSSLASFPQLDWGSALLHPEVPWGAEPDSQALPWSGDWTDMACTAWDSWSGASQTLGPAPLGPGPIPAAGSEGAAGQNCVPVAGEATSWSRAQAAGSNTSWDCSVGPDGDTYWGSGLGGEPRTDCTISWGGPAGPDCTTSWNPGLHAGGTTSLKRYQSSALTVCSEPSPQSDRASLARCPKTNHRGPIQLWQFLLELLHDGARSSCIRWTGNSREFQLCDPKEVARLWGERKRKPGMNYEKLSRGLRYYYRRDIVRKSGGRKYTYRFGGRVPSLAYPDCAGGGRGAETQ
# Method in brief: as §1
# [17] = biological target: T11, ELF3 (Homo sapiens, UniProt P78545 1-371); settings: protein: recombinant; tags: N-terminal GST; dsDNA, one strand shown
# T11 sequence: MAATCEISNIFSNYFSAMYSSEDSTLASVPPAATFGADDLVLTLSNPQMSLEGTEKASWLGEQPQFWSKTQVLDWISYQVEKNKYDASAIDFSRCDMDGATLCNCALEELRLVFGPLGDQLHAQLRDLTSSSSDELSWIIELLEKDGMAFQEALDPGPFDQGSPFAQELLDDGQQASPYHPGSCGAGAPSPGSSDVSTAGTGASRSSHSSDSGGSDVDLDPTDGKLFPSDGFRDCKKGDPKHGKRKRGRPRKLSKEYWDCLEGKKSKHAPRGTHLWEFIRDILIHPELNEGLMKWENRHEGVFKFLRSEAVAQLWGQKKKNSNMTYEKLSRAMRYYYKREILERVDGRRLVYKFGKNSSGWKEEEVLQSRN
# Method in brief: as §1
# [18] = biological target: CRX (Homo sapiens, UniProt O43186 1-299); settings: protein: recombinant; tags: N-terminal GST; dsDNA, one strand shown
# Sequence of CRX (O43186 whole entry): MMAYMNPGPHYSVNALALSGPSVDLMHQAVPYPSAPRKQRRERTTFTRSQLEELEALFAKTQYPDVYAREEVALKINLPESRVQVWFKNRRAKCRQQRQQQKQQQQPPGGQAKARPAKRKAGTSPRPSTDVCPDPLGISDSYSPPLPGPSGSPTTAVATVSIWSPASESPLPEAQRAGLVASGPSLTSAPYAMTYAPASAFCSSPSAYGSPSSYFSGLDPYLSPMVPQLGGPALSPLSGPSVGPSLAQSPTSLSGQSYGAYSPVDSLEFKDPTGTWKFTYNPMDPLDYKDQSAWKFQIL
# Method in brief: as §1
# [19] = biological target: ETV1 (Homo sapiens, UniProt P50549 1-477); settings: protein: recombinant; tags: N-terminal GST; dsDNA, one strand shown
# Sequence of ETV1 (P50549 whole entry): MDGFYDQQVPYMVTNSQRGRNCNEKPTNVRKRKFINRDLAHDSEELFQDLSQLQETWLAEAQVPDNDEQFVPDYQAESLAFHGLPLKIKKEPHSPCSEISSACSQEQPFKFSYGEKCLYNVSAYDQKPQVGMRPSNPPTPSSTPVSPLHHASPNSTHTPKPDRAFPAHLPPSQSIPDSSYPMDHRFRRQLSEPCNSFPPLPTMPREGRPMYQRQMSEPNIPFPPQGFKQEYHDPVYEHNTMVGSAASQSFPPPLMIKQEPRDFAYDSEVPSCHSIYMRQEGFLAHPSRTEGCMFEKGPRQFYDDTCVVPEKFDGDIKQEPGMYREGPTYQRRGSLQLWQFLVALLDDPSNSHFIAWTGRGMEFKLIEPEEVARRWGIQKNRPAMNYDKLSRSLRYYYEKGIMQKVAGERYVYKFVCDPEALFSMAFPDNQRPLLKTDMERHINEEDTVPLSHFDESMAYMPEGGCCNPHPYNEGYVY
# Method in brief: as §1
sequence,measurement,setting,value
ACTTCG,binding signal,[1],"1.38 fold enrichment (6-mer frequency, TF over GST control)"
same,binding signal,[2],"1.38 fold enrichment (6-mer frequency, TF over GST control)"
same,binding signal,[3],"1.46 fold enrichment (6-mer frequency, TF over GST control)"
same,binding signal,[4],"1.47 fold enrichment (6-mer frequency, TF over GST control)"
same,binding signal,[5],"1.33 fold enrichment (6-mer frequency, TF over GST control)"
same,binding signal,[6],"1.3 fold enrichment (6-mer frequency, TF over GST control)"
same,binding signal,[7],"1.44 fold enrichment (6-mer frequency, TF over GST control)"
same,binding signal,[8],"1.39 fold enrichment (6-mer frequency, TF over GST control)"
same,binding signal,[9],"1.49 fold enrichment (6-mer frequency, TF over GST control)"
same,binding signal,[10],"1.42 fold enrichment (6-mer frequency, TF over GST control)"
same,binding signal,[11],"1.39 fold enrichment (6-mer frequency, TF over GST control)"
same,binding signal,[12],"1.65 fold enrichment (6-mer frequency, TF over GST control)"
same,binding signal,[13],"1.55 fold enrichment (6-mer frequency, TF over GST control)"
same,binding signal,[14],"1.47 fold enrichment (6-mer frequency, TF over GST control)"
same,binding signal,[15],"1.25 fold enrichment (6-mer frequency, TF over GST control)"
same,binding signal,[16],"1.45 fold enrichment (6-mer frequency, TF over GST control)"
same,binding signal,[17],"1.23 fold enrichment (6-mer frequency, TF over GST control)"
same,binding signal,[18],"1.3 fold enrichment (6-mer frequency, TF over GST control)"
same,binding signal,[19],"1.46 fold enrichment (6-mer frequency, TF over GST control)"
